This passage reports activity, negative = inhibition and Potency results from PubChem BioAssay (NCATS).

The nature of experiment [1]: qHTS profiling for inhibitors of Plasmodium falciparum proliferation (AID 504749).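 For activity, negative = inhibition: 0% = DMSO vehicle and full inhibition = artemisinin control.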 Note: nearly all actives have a fitted effect of over 60% in size. The note with it: P. falciparum in erythrocytes, SYBR Green DNA, 72 h. Summed up: (§1)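 Three-day growth assay of blood-stage parasites in erythrocytes (0.3% parasitemia, 2.5% hematocrit) at 37 C, 5% CO2, quantified by SYBR Green DNA staining after overnight detergent lysis.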
In general terms: Quantitative high-throughput screening tests each substance at several concentrations.

Experiment [2] deals with 3D7. The description is as above. The conditions noted are these: P. falciparum in erythrocytes, SYBR Green DNA, 72 h; series mostly up to 28.7 µM. Summed up: as §1
Experiment [3] deals with AS120. Described as above. The note with it: P. falciparum in erythrocytes, SYBR Green DNA, 72 h; series mostly up to 28.7 µM. Put shortly: as §1
For experiment [4], the system named is C2A. The description is as above. The note with it: P. falciparum in erythrocytes, SYBR Green DNA, 72 h; series mostly up to 28.7 µM. Put shortly:
as §1

Experiment [5] relates to CP185. Described as above. The conditions noted are these: P. falciparum in erythrocytes, SYBR Green DNA, 72 h; series mostly up to 28.7 µM. Summed up:
as §1

The test system of experiment [6] is CP191. Described as above. The conditions noted are these: P. falciparum in erythrocytes, SYBR Green DNA, 72 h; series mostly up to 28.7 µM. Summed up: as §1
Experiment [7] deals with 7G8. Described as above. The conditions noted are these: P. falciparum in erythrocytes, SYBR Green DNA, 72 h; series mostly up to 28.7 µM. Put shortly: as §1
The subject of experiment [8] is AA1029. The description is as above. The note with it: P. falciparum in erythrocytes, SYBR Green DNA, 72 h; series mostly up to 28.7 µM. Put shortly: as §1
The subject of experiment [9] is ATS189. The experiment is described as above. The note with it: P. falciparum in erythrocytes, SYBR Green DNA, 72 h; series mostly up to 28.7 µM. Summed up:
as §1

The subject of experiment [10] is ATS95. Described as above. The note with it: P. falciparum in erythrocytes, SYBR Green DNA, 72 h; series mostly up to 28.7 µM. Put shortly: as §1
[11] abbreviates: at 12.8 µM (top of the series), parasite line A.
Where [12] appears, read: at 12.8 µM (top of the series), parasite line B.
[13] abbreviates: at 28.7 µM (top of the series), parasite line A.
[14] abbreviates: at 28.7 µM (top of the series), parasite line B.

Records with an inconclusive call do not appear. A number with no mark means an inactive call. Activity calls are given as the source filed them. Calls come from the whole dose curve; as a rule, active = well fitted inhibition curve with a large enough effect; inconclusive = small, poorly fitted or top-dose-only effect; inactive = flat fitted curve, though single readings scatter.
Potency is the fitted concentration of half-maximal effect.

Take `CN(C)CCCOc1nn(Cc2ccccc2)c2ccccc12`: the activity, negative = inhibition in experiment [1] (setting [11]) was -0.403%; in experiment [1] (setting [12]), -0.662%. Further, the Potency entry in [2], in [3], in experiment [4], in experiment [5] and in experiment [6] was “inactive” in each case.
With `Cc1cccc(C)c1NC(=O)CN1CCN(CCCC(c2ccc(F)cc2)c2ccc(F)cc2)CC1`, the activity, negative = inhibition is -9.2% in experiment [1] (setting [11]) and -3.17% in experiment [1] (setting [12]). Further, the Potency in experiment [7] is 4.47 µM (active); in [3], 3.98 µM (active). Further, the Potency result in experiment [4], in [5] and in experiment [6] was “inactive” in each case.
With `CCCCCCCCCCCCCCCCCC(=O)OCC(O)CO` (stereo not given), the activity, negative = inhibition in experiment [1] (setting [13]) is 5.19%; in experiment [1] (setting [14]), 11.8%. Moreover, the Potency entry in [7], in experiment [8], in experiment [3], in experiment [9], in experiment [10] and in experiment [4] was “inactive” each time. Further, the Potency result in experiment [5] and in experiment [6] was “inactive” throughout.
Consider `CCCCC1=NC2(CCCC2)C(=O)N1Cc1ccc(-c2ccccc2-c2nn[nH]n2)cc1`, for which the results for the activity, negative = inhibition in experiment [1] (setting [13]) and in [1] (setting [14]) were -0.908% and -26.5%, respectively. For the same compound, the Potency entry in experiment [2], in experiment [8], in experiment [3], in [9], in experiment [4] and in experiment [5] was “inactive” in each case. The Potency entry in experiment [6] was “inactive”.
On to `N[C@H](Cc1c[nH]c2ccccc12)C(=O)O`, for which the activity, negative = inhibition in experiment [1] (setting [13]) is 7.64%; in experiment [1] (setting [14]), 6.56%. The Potency entry in [2], in experiment [8], in experiment [3], in experiment [9], in experiment [10] and in experiment [4] was “inactive” in each case. The Potency result in experiment [5] and in [6] was “inactive” in each case.
For `C[C@@H](CN(C)C)CN1c2ccccc2Sc2ccccc21`, the values for the activity, negative = inhibition in experiment [1] (setting [11]) and in experiment [1] (setting [12]) were 1.53% and 7.77%, respectively. The Potency result in [2], in experiment [8], in experiment [3], in experiment [9], in [10] and in experiment [4] was “inactive” each time. Moreover, the Potency entry in experiment [5] was “inactive”.
`CCCCCCCCCCCCCCCCOP(=O)([O-])OCC[N+](C)(C)C`: the activity, negative = inhibition is -1.43% in experiment [1] (setting [13]) and 12.3% in [1] (setting [14]). Moreover, the Potency entry in experiment [2], in experiment [8], in [3], in experiment [9], in experiment [10] and in experiment [4] was “inactive” each time. Also, the Potency entry in experiment [5] and in [6] was “inactive” in each case.
Take `CCN(CCCc1ccccc1)CCCc1ccccc1`: the values for the activity, negative = inhibition in experiment [1] (setting [11]) and in experiment [1] (setting [12]) were -8.39% and -11%, respectively. Moreover, the Potency entry in experiment [2], in experiment [4] and in experiment [6] was “inactive” throughout. For the same compound, the Potency in experiment [10] is 3.55 µM (active).
Regarding `Cc1cc(O)c(C(C)C)cc1Cl`, the activity, negative = inhibition in experiment [1] (setting [13]) was 0.647%; in experiment [1] (setting [14]) it was 11.2%. The Potency entry in experiment [2], in experiment [8], in [3], in [9], in experiment [10] and in [4] was “inactive” in each case. Further, the Potency result in experiment [5] and in experiment [6] was “inactive” each time.
In the case of `CC[N+](CC)(CCNC(=O)C(=O)NCC[N+](CC)(CC)Cc1ccccc1Cl)Cc1ccccc1Cl`, the Potency is 1.12 µM (active) in [1] (parasite line A); 0.794 µM (active) in experiment [1] (parasite line B); 7.94 µM (active) in experiment [7]; 2.82 µM (active) in experiment [8]; 1 µM (active) in experiment [3]; 2.24 µM (active) in experiment [9]. Besides, the Potency in experiment [10] was 2.82 µM (active); in [4], 10 µM (active); in experiment [5], 1.58 µM (active); in [6], 4.47 µM (active).
On to `O=C1[C@H]2CCCC[C@H]2C(=O)N1CCCCN1CCN(c2nsc3ccccc23)CC1`, for which the values for the activity, negative = inhibition in experiment [1] (setting [13]) and in experiment [1] (setting [14]) were -3.99% and 7.58%, respectively. In addition, the Potency result in experiment [8], in experiment [3], in experiment [9], in experiment [10] and in [5] was “inactive” each time.
In the case of `Oc1c(I)cc(Cl)c2cccnc12`, the Potency is 8.91 µM (active) in experiment [1] (parasite line A); 8.91 µM (active) in experiment [1] (parasite line B); 10 µM (active) in experiment [3]; 12.6 µM (active) in experiment [9]; 11.2 µM (active) in experiment [4]; 11.2 µM (active) in experiment [5]. Further, the Potency in experiment [6] is 11.2 µM (active). The Potency result in experiment [2] and in experiment [10] was “inactive” in each case.
In the case of `CCN(CC)C(=O)/C(C#N)=C/c1cc(O)c(O)c([N+](=O)[O-])c1`, the figures for the activity, negative = inhibition in experiment [1] (setting [13]) and in experiment [1] (setting [14]) were -3.14% and -7.95%, respectively. Moreover, the Potency in experiment [7] is 14.1 µM (active). In addition, the Potency result in experiment [8], in experiment [3], in [9], in [10], in experiment [4] and in [5] was “inactive” each time. The Potency result in [6] is “inactive”.
On to `CC(C)N=C(N)/N=C(\N)Nc1ccc(Cl)cc1`, for which the figures for the Potency in experiment [1] (parasite line A), in experiment [1] (parasite line B) and in experiment [6] were 1.12 µM (active), 1.58 µM (active) and 1 µM (active), respectively. Also, the Potency entry in [10] and in [4] was “inactive” each time.
Consider `CC(C)(C(=O)c1cccnc1)c1cccnc1`, for which the activity, negative = inhibition in [1] (setting [11]) is -8.96%; in experiment [1] (setting [12]), -23.5%. In addition, the Potency entry in experiment [2], in [8], in experiment [3], in [9], in experiment [10] and in experiment [4] was “inactive” throughout. Also, the Potency result in experiment [5] and in experiment [6] was “inactive” in each case.
`COc1cc2c(cc1OC)C(=O)C(CC1CCN(Cc3ccccc3)CC1)C2` (stereo not given): the results for the activity, negative = inhibition in [1] (setting [13]) and in experiment [1] (setting [14]) were -29.4% and 5.51%, respectively. For the same compound, the Potency result in experiment [2], in experiment [3] and in experiment [10] was “inactive” throughout. Besides, in experiment [6], the Potency is 8.91 µM (active).
`CC(O)C(=O)O` (stereo not given): the activity, negative = inhibition was 1.12% in [1] (setting [13]) and 5.39% in [1] (setting [14]). Also, the Potency result in experiment [7], in experiment [8], in experiment [3], in experiment [9], in [4] and in experiment [5] was “inactive” throughout. Further, the Potency entry in [6] is “inactive”.
On to `Oc1ccc(O)cc1`, for which the Potency in [2] was 8.91 µM (active). Besides, the Potency entry in [8], in [9], in experiment [10], in [5] and in experiment [6] was “inactive” in each case.
`COc1ccc(C2C(=O)c3ccccc3C2=O)cc1`: the activity, negative = inhibition in [1] (setting [13]) is 3.83%. Moreover, the Potency result in experiment [2], in experiment [7], in experiment [8], in experiment [3], in [9] and in experiment [10] was “inactive” throughout. Further, the Potency result in experiment [4], in experiment [5] and in experiment [6] was “inactive” throughout.
As to `NC(CS)C(=O)O` (stereo not given), the Potency in [7] is 1.78 µM (active); in experiment [8] it was 15.8 µM (active); in [10] it was 12.6 µM (active); in experiment [6], 10 µM (active). In addition, the Potency result in experiment [5] was “inactive”.
As for `CNCCC=C1c2ccccc2CCc2ccccc21`, the activity, negative = inhibition in experiment [1] (setting [13]) is -6.28%. The Potency entry in experiment [2] was “inactive”. In addition, the Potency in experiment [7] is 11.2 µM (active); in experiment [8] it was 4.47 µM (active); in experiment [10], 5.62 µM (active).
